In PubChem BioAssay AID1159580 (chemical genetic matrix, 2015):
Hit rate of the full screen: of about 5,500 compounds, about 2,000 (36%) were called active. Not shown: some 18% with an inconclusive outcome. No stated cut-off is given here; in the data, active means normalized growth mostly below about 0.91 (no sharp cut-off); inconclusive means no clear call, values can overlap the other calls; inactive means mostly above about 0.92. This is one part of the list.

Assay: chemical genetic growth profiling, strain panel (AID 1159580);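 further: tested at 20 µM; growth read once vehicle control cultures reached saturation at 30 °C; 1 = growth at the plate median or of vehicle wells; lower values mean less growth of the strain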
Conditions: S. cerevisiae deletion strains, growth OD
[1] = locus YAR019C, strain CDC15, hits give low values
[2] = locus YBL105C, strain PKC1, hits give low values
[3] = locus YBR135W, strain CKS1, hits give low values
[4] = locus YBR136W, strain MEC1, hits give low values
[5] = locus YBR160W, strain CDC28, hits give low values
[6] = locus YDL017W, strain CDC7, hits give low values
[7] = locus YDL028C, strain MPS1, hits give low values
[8] = locus YDL101C, strain DUN1, hits give low values
[9] = locus YDL108W, strain KIN28, hits give low values
[10] = locus YDL132W, strain cdc53, hits give low values
[11] = locus YDL214C, strain PRR2, hits give low values
[12] = locus YDR052C, strain DBF4, hits give low values
[13] = locus YDR054C, strain cdc34, hits give low values
[14] = locus YDR226W, strain ADK1, hits give low values
[15] = locus YDR477W, strain SNF1, hits give low values
[16] = locus YER123W, strain YCK3, hits give low values
[17] = locus YER133W, strain GLC7, hits give low values
[18] = locus YFL009W, strain cdc4, hits give low values
[19] = locus YFL029C, strain CAK1, hits give low values
[20] = locus YFR003C, strain YPI1, hits give low values
[21] = locus YFR019W, strain FAB1, hits give low values
[22] = locus YFR028C, strain CDC14, hits give low values
[23] = locus YGR040W, strain KSS1, hits give low values
[24] = locus YGR052W, strain FMP48, hits give low values
[25] = locus YGR092W, strain DBF2, hits give low values
[26] = locus YHR030C, strain SLT2, hits give low values
[27] = locus YHR079C, strain IRE1, hits give low values
[28] = locus YHR082C, strain KSP1, hits give low values
[29] = locus YHR205W, strain SCH9, hits give low values
[30] = locus YIL147C, strain SLN1, hits give low values
[31] = locus YJL095W, strain BCK1, hits give low values
[32] = locus YJL128C, strain PBS2, hits give low values
[33] = locus YJL157C, strain FAR1, hits give low values
[34] = locus YJR016C, strain ILV3, hits give low values
[35] = locus YJR066W, strain TOR1 (second series), hits give low values
[36] = locus YJR066W, strain TOR1, hits give low values
[37] = locus YKL048C, strain ELM1, hits give low values
[38] = locus YKL067W, strain YNK1, hits give low values
[39] = locus YKL101W, strain HSL1, hits give low values
[40] = locus YKL193C, strain SDS22, hits give low values
[41] = locus YKL203C, strain TOR2, hits give low values
[42] = locus YLR113W, strain HOG1, hits give low values
[43] = locus YLR133W, strain CKI1, hits give low values
[44] = locus YLR403W, strain SFP1, hits give low values
[45] = locus YML070W, strain DAK1, hits give low values
[46] = locus YMR001C, strain CDC5, hits give low values
[47] = locus YMR205C, strain PFK2 (second series), hits give low values
[48] = locus YMR277W, strain FCP1, hits give low values
[49] = locus YNL006W, strain LST8, hits give low values
[50] = locus YNL020C, strain ARK1, hits give low values
[51] = locus YNL161W, strain CBK1, hits give low values
[52] = locus YNL183C, strain NPR1, hits give low values
[53] = locus YNL207W, strain RIO2, hits give low values
[54] = locus YNL222W, strain SSU72, hits give low values
[55] = locus YNL307C, strain MCK1 (second series), hits give low values
[56] = locus YOL078W, strain AVO1, hits give low values
[57] = locus YOL136C, strain PFK27, hits give low values
[58] = locus YOR061W, strain CKA2, hits give low values
[59] = locus YOR119C, strain RIO1, hits give low values
[60] = locus YOR231W, strain MKK1, hits give low values
[61] = locus YOR329C, strain SCD5, hits give low values
[62] = locus YPL031C, strain PHO85, hits give low values
[63] = locus YPL153C, strain RAD53, hits give low values
[64] = locus YPL204W, strain HRR25, hits give low values
[65] = locus YPL209C, strain IPL1, hits give low values
[66] = locus YPL256C, strain CLN2, hits give low values
[67] = locus YPR025C, strain CCL1, hits give low values
[68] = locus YPR106W, strain ISR1, hits give low values
[69] = locus YPR111W, strain DBF20, hits give low values
[70] = strain NNK1, hits give low values
[71] = strain TSCII, hits give low values

Measured: normalized growth

C/C(=N/Nc1nc(C(C)(C)C)cs1)c1ccc(Cl)c(Cl)c1
active: [26] 0.753 | [42] 0.803 | [66] 0.757
inactive: [1] 0.986 | [2] 0.983 | [3] 0.994 | [4] 0.99 | [5] 0.987 | [6] 0.981 | [7] 0.996 | [8] 0.981 | [9] 0.994 | [10] 0.99 | [11] 0.919 | [12] 0.977 | [13] 0.978 | [14] 0.973 | [15] 0.944 | [16] 0.844 | [17] 0.943 | [18] 0.987 | [19] 0.981 | [20] 0.985 | [21] 0.91 | [22] 0.994 | [23] 0.945 | [24] 0.932 | [25] 0.923 | [27] 0.759 | [28] 0.965 | [29] 0.953 | [30] 0.993 | [31] 0.839 | [32] 0.954 | [33] 0.889 | [34] 0.993 | [35] 0.835 | [36] 0.891 | [37] 0.97 | [38] 0.949 | [39] 0.98 | [40] 0.991 | [41] 0.969 | [43] 0.933 | [44] 0.908 | [45] 0.916 | [46] 0.983 | [47] 0.97 | [48] 0.986 | [49] 0.986 | [50] 0.917 | [51] 0.99 | [52] 0.92 | [53] 0.976 | [54] 0.987 | [55] 0.899 | [56] 0.989 | [57] 0.871 | [58] 0.943 | [59] 1 | [60] 0.792 | [61] 0.981 | [62] 0.903 | [63] 0.932 | [64] 0.899 | [65] 0.987 | [67] 0.992 | [68] 0.983 | [69] 0.974 | [70] 0.974 | [71] 0.989

CC(C)(C)OC(=O)NC1CCN(C(=O)c2ccc(Cl)cc2Cl)CC1
inactive: locus YAL013W, strain DEP1, hits give low values 1 | locus YBR229C, strain ROT2, hits give low values 0.993 | locus YCL061C, strain MRC1, hits give low values 1.01 | [8] 0.995 | locus YDL134C, strain PPH21, hits give low values 0.999 | locus YDR150W, strain NUM1, hits give low values 0.95 | locus YEL061C, strain CIN8, hits give low values 1 | locus YGR078C, strain PAC10, hits give low values 1 | locus YGR229C, strain SMI1, hits give low values 1.01 | [26] 1.11 | locus YHR087W, strain rtc3, hits give low values 0.996 | locus YJL187C, strain SWE1, hits give low values 1.01 | locus YJR043C, strain POL32, hits give low values 0.997 | locus YJR075W, strain HOC1, hits give low values 0.999 | locus YKL190W, strain CNB1, hits give low values 1.01 | locus YLR039C, strain RIC1, hits give low values 1.02 | locus YLR058C, strain SHM2 (second series), hits give low values 1 | locus YLR085C, strain ARP6, hits give low values 1.03 | locus YLR262C, strain YPT6, hits give low values 1.09 | locus YML094W, strain GIM5, hits give low values 1.04 | locus YMR219W, strain ESC1, hits give low values 0.996 | locus YMR263W, strain SAP30, hits give low values 0.989 | locus YMR307W, strain GAS1, hits give low values 0.824 | locus YNL128W, strain TEP1, hits give low values 1.01 | locus YNL153C, strain GIM3, hits give low values 1 | locus YNL298W, strain CLA4 (second series), hits give low values 1.01 | locus YNL322C, strain KRE1, hits give low values 0.995 | locus YNR030W, strain Alg12, hits give low values 1.02 | locus YPL055C, strain LGE1, hits give low values 1.08 | locus YPL241C, strain CIN2, hits give low values 1.01 | locus YPR135W, strain CTF4, hits give low values 1

CC(C)(C)c1csc(NC(=O)Nc2ccc(Cl)cc2)n1
active: [11] 0.684 | [15] 0.605 | [16] 0.466 | [17] 0.534 | [21] 0.722 | [23] 0.634 | [24] 0.304 | [25] 0.48 | [26] 0.39 | [27] 0.509 | [28] 0.466 | [31] 0.345 | [35] 0.625 | [36] 0.452 | [37] 0.609 | [38] 0.732 | [39] 0.441 | [41] 0.565 | [42] 0.28 | [43] 0.687 | [44] 0.601 | [45] 0.441 | [47] 0.705 | [50] 0.67 | [52] 0.281 | [55] 0.553 | [59] 0.524 | [60] 0.5 | [62] 0.43 | [63] 0.481 | [64] 0.529 | [66] 0.44
inactive: [1] 0.989 | [2] 0.972 | [3] 0.973 | [4] 0.976 | [5] 0.985 | [6] 0.982 | [7] 0.973 | [8] 0.974 | [9] 0.978 | [10] 0.974 | [12] 0.983 | [13] 0.974 | [14] 0.973 | [18] 0.972 | [19] 0.97 | [20] 0.981 | [22] 0.97 | [29] 0.583 | [30] 0.972 | [32] 0.905 | [33] 0.81 | [34] 0.981 | [40] 0.981 | [46] 0.97 | [48] 0.974 | [49] 0.979 | [51] 0.969 | [53] 0.97 | [54] 0.983 | [56] 0.982 | [57] 0.719 | [58] 0.732 | [61] 0.982 | [65] 0.98 | [67] 0.977 | [68] 0.97 | [69] 0.967 | [70] 0.953 | [71] 0.981
